Shown are actives, neighbours in structure and some others; about 1.1% of the full set was active somewhere.
TSG101-PTAP inh: blocks PTAP/TSG101 interaction to inhibit HIV-1 budding | 340,000 tested, under 10 active | Q99816 | AID 493005 | Fluorescence polarization, FITC-PTAP peptide / Tsg101 binding | Potency, µM (top dose mostly 115 µM), for inactives: at the top dose activity change, negative = inhibition, usual class: inhibitors; active means well fitted inhibition curve with a large enough effect in the main read-out, with a control signal flat, not every such curve was filed as active; inconclusive means small, poorly fitted or top-dose-only effect, or effect the other way, or a change in a side signal; inactive means no such curve, though single readings can be large or run the other way; further: % of control where 0% means no effect
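Steps: Tsg101 binding domain dispensed (10 uM final), compounds pinned in DMSO, FITC-labeled PTAP-motif peptide added (50 nM final); after 20 min binding at room temperature, polarization measured.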
12-LOX inh: inhibitors of human 12S-lipoxygenase ALOX12. Potency, µM (highest dose often 108 µM), for inactives: top-dose activity change, negative = inhibition, most hits filed as inhibitors. purified 12hLO, xylenol orange hydroperoxide absorbance. 1.1% of 580,000 active; further: on the % scale 0 is the no-effect control and ±100 the full control effect
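Purified human 12hLO (150 nM final) in 25 mM Hepes, 0.01% Triton X-100, pH 7.0 was preincubated 15 min at room temperature with compound. Then 40 uM arachidonic acid was added, 30 min. Hydroperoxide was read by Fe-XO absorbance ratio 573/405 nm.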
USP2a block: USP2a (human) protease inhibition; O75604; USP2 core, Ub-CHOP2 coupled fluorogenic reporter, 485/531; Potency, µM (highest dose often 38.3 µM), without a hit: at the top dose activity change, negative = inhibition, usual class: inhibitors; 0.01% of 330,000 active; AID 463254;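 further: plate controls were DMSO wells for no effect and full inhibition by NEM control for full effect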
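Cell-free coupled assay: 10nM USP2 core preincubated 30min RT with compound in Tris-HCl pH 8.0/CaCl2/CHAPS buffer, then 25nM Ub-CHOP2 and 25nM reporter substrate; fluorescence (Ex 485/Em 531) read after 60min RT, normalized to NEM inhibition, concentration-response curves fitted.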
Eya2 inh: inhibitors of human Eya2 phosphatase activity; 0.006% of 330,000 active; Potency, µM (doses to about 76.9 µM), for the others: at the highest dose activity, negative = inhibition, actives largely listed as inhibitors; recombinant Eya2, OMFP fluorescence dephosphorylation (OMFP is methylfluorescein phosphate); O00167; AID 488837; further: on the % scale 0 is the no-effect control and ±100 the full control effect
Target sequence (O00167 whole entry, looked up): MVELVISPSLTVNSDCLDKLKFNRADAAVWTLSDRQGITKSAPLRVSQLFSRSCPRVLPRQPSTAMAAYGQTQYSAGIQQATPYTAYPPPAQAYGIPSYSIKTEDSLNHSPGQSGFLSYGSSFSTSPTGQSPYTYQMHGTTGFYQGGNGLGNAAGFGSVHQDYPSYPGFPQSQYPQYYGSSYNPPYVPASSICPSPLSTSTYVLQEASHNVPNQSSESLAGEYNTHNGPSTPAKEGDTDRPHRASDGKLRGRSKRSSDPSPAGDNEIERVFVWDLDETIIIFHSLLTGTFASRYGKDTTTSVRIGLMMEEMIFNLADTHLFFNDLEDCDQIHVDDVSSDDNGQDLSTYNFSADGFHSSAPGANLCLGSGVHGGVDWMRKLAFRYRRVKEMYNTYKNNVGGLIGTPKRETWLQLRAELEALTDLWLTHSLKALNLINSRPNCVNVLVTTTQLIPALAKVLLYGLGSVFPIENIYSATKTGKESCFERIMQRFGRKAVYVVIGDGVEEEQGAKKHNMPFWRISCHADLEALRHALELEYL
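Eya2 (0.2 uM) preincubated 10 min at ambient with compound, then OMFP substrate added at 50 uM; 10 min reaction in 50 mM HEPES pH 7.5, 50 mM NaCl, 5 uM MgCl2, 0.05% BSA, 1 mM DTT. Fluorescence read at Ex 485/Em 525 nm.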
Starred values were filed as active, the others as inactive; ? = inconclusive; / = no result shown; ! = not active in a repeat; [ ] = remark or other dose. Unless noted, the call rests on the fitted dose curve; in most records, active means well fitted curve in the direction sought with a large enough effect; inconclusive means small, poorly fitted or top-dose-only effect, or another doubt; inactive means no such curve, though single readings can be large; an effect the other way counts as inactive or inconclusive. Potency means the concentration at half of the fitted maximal effect.

SMILES	TSG101-PTAP inh	12-LOX inh	USP2a block	Eya2 inh
COCCN1CCC(C(=O)Nc2ccc(Oc3ccccc3F)cc2)CC1	/	-3%	/	/
CCNC(=S)NCc1ccc(Cl)cc1	-6%	0%	/	/
CN1CCC(N2CCN(C3CN(Cc4cn(Cc5cccc(C(F)(F)F)c5)nn4)S(=O)(=O)C3)CC2)CC1 (stereo unspecified)	/	5.6µM*	/	/
Cc1cccc(S(=O)(=O)NC(=O)C2(C)CCN2C(=O)c2ccccc2CCc2ccccc2)c1 (stereo unspecified)	/	-7%	/	/
COC(=O)c1ccc2nc(C[C@@H]3C[C@@H](C(C)C)[C@H](CN(C)C)C=C3C)[nH]c2c1	/	17%[176 µM]	/	/
O=C(CN1C(=O)S/C(=C/C=C/c2ccccc2)C1=O)Nc1ccc(C(=O)O)cc1	-2%	-11%	3%	-13%
Oc1ccc(/C=N/NC(=S)Nc2cccnc2)c(O)c1O	2%	?	1%	-3%
Cn1ncc(SCc2ccccc2)c(Cl)c1=O	-1%	?	-1%	0%
CSc1c[n+]2c(n1C)CCC2	-8%	45µM*	1%	12%
CC1=C(C(=O)Nc2ccccc2)C(c2ccccc2)NC(=S)N1 (stereo unspecified)	/	-48%	/	/
COc1ccc(/C=C/C(=O)c2cccc(O)c2)cc1	/	-61%	/	/
Cc1ccc(C2C=C(c3ccc(Cl)cc3)Nc3nc(NC(=O)c4ccco4)nn32)cc1 (stereo unspecified)	/	22µM*	/	/
Cc1cc2oc(=O)cc(CN(Cc3ccccc3)Cc3ccccc3)c2cc1Cl	/	-14%	/	/
O=C(Nc1ccc2ncccc2c1)c1ccccc1	-6%	?	1%	-2%
COc1ccc(-c2nc(C(C)C)nc3c2CCN(C(=O)c2cccc(OC)c2)CC3)cc1	/	-23%	/	/
CCn1c(CCCOc2ccc(Cl)cc2C)n[nH]c1=S	/	18µM*	/	/
CN(Cc1ccco1)c1ncnc2ccc(-c3ccccc3Cl)cc12	1%	28µM*!	-4%	-11%
Cc1ccc(NC(=O)CSc2ccccc2C(=O)Nc2ccc3c(c2)OCCCO3)cc1	/	10µM*	/	/
NS(=O)(=O)c1ccc(NC(=S)Nc2ccc(S(=O)(=O)Nc3nccs3)cc2)cc1	/	-24%	/	/
COC(=O)c1ccc(NC(=O)c2ccc3nc(-n4cccc4)sc3c2)cc1	/	-20%	/	/
O=[S+]([O-])(NCC1CN(Cc2ccc3[nH]ccc3c2)CC12CN(c1ccccc1)C2)c1ccccc1 (stereo unspecified)	/	35µM*	/	/
CN1CC(=O)N(C2CCNCC2)Cc2c(NC3CCCCC3O)ncnc21 (stereo unspecified)	/	11µM*	/	/
COc1ccc(OCc2cc(C(=O)NCCN3CCCc4ccccc43)no2)c(Cl)c1	0%	16µM*	2%	-11%
COc1ccc(C2=Nc3ccccc3N(C(=O)c3ccc(C)cc3)C2C(=O)Nc2c(C)cccc2C)cc1 (stereo unspecified)	/	0.79µM*	/	/
O=C(c1ccc(F)cc1)[C@@H]1[C@@H](C(=O)c2ccccc2)[C@@]2(C(=O)Nc3ccccc32)[C@H]2c3ccccc3C=CN12	/	/	4%	-12%
SMILES	TSG101-PTAP inh	12-LOX inh	USP2a block	Eya2 inh
COc1ccc(OCC(=O)NC2CCCN(Cc3ccc(Cl)cc3)C2)cc1 (stereo unspecified)	0%	16µM*	-8%	-19%
CN(Cc1cc(Cl)cc(Cl)c1O)Cc1c(O)ccc2ccccc12	-8%	?	/	/
O=C(Nc1ccnn1C1CCN(Cc2ccc(OC3CCCC3)cc2)CC1)C1CC1	/	8.9µM*	/	/
O=C(O)c1ccc(-c2ccc(F)cc2)cc1	/	-27%	/	/
CCOc1cc(/C=C(\C#N)C(=O)Nc2cccc(C(=O)O)c2)ccc1OCc1ccccc1Cl	-4%	3%	1%	-17%
O=C(NN1C(=O)/C(=C/C=C/c2ccco2)SC1=S)c1ccncc1	-4%	50µM*	?	2%
COc1ccc(C(C)NC(=S)NCc2ccc(F)cc2)cc1OC (stereo unspecified)	-1%	-19%	2%	-5%
CSc1nnc(N2C(=O)C(O)=C(C(=O)c3ccco3)C2c2ccccc2F)s1 (stereo unspecified)	-9%	?	2%	-2%
O=C1NC(=S)S/C1=C\c1ccc(SCc2ccccc2)o1	2%	13µM*	1%	-1%
S=c1[nH]nc(-c2ccco2)n1-c1ccc(Cl)cc1	-4%	40µM*	2%	-1%
CCNc1ccc(Br)cc(C(=O)/C=C/c2ccc(Cl)cc2)c1=O	-2%	/	1%	6%
CC(=O)NC1(C)CCN(Cc2ccccc2-c2ccc3c(ccn3C)c2)C1 (stereo unspecified)	/	28µM*	/	/
COc1ccccc1-c1ccccc1CN1CCC(C)(NC(C)=O)C1 (stereo unspecified)	/	2%[176 µM]	/	/

High-throughput results: PubChem, National Center for Advancing Translational Sciences (NCATS)
